JMJD2A Tudor = inhibitors of human JMJD2A Tudor domain; AlphaScreen JMJD2A-Tudor / H3K4me3 peptide binding; Potency, µM (series often up to 114 µM), for the others: at the highest dose activity change, negative = inhibition, usual class: inhibitors; 390,000 tested, 4.4% active; note: % is set by controls: 0 for no effect and ±100 for the full control effect; nearly all actives have a fitted effect of over 50% in size
Target sequence (O75164 whole entry, looked up, the tested form may be a part): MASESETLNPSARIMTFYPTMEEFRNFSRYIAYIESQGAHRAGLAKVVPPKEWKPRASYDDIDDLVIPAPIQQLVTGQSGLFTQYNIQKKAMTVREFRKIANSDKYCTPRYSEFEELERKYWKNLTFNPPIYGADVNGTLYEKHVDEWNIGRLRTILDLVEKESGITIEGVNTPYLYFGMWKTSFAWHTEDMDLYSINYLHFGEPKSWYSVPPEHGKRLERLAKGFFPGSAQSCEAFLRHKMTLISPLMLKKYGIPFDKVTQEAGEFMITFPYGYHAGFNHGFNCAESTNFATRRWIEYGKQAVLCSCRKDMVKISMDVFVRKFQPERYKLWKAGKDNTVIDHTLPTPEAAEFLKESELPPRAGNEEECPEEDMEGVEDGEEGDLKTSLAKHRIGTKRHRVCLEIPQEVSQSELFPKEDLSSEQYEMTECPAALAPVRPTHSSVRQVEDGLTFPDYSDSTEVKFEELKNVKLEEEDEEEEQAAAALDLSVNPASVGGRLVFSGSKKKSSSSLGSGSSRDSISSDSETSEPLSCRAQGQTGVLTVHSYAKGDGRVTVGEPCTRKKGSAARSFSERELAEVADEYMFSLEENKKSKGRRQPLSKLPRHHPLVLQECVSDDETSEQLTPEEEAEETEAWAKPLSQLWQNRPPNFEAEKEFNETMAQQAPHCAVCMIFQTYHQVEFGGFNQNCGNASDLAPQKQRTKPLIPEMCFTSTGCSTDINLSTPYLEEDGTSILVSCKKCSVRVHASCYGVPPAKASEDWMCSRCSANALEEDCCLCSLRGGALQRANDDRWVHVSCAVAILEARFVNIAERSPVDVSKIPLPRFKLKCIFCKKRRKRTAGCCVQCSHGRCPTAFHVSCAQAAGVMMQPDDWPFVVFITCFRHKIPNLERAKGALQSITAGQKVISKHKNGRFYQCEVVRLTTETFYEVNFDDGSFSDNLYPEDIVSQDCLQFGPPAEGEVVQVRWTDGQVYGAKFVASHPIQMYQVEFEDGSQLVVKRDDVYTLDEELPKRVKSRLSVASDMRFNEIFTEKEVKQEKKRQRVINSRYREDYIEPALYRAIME
BAZ2B block = blocks human BAZ2B; AlphaScreen BAZ2B-H3K14Ac peptide displacement; Potency, µM (titrated, usually from 114 µM), without a hit: top-dose activity change, negative = inhibition, usual class: inhibitors; 360,000 tested, 4.4% active; note: % is set by controls: 0 for no effect and ±100 for the full control effect; nearly all actives have a fitted effect of over 60% in size
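Inhibition is scored as reduced AlphaScreen emission. The BAZ2B/b-H3(5-23)K14Ac complex (50 nM each) in PBS pH 7.4, 0.01% Tween-20 meets compound (up to 110 uM) for 30 min at RT before bead addition.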
HP1b binding inh = blocks HP1-beta chromodomain binding to methylated histone tails; AlphaScreen HP1-beta / biotin-H3K9me3 peptide binding; Potency, µM (series often up to 114 µM), without a hit: top-dose activity change, negative = inhibition, actives largely listed as inhibitors; P83916; 390,000 tested, 0.56% active; note: nearly all actives have a fitted effect of over 70% in size
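Compound inhibition of the preformed complex between 50 nM HP1-beta and 50 nM biotinylated H3K9me3 peptide was read by AlphaScreen. Buffer was PBS pH 7.4 with 0.01% Tween-20. Incubations ran 30 min at room temperature, with 10 ug/mL donor/acceptor beads.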
G9a inh = G9a (human) methyltransferase inhibition; 350,000 tested, 8.8% active; Potency, µM (series often up to 102 µM), for the others: at the highest dose activity, negative = inhibition, actives largely listed as inhibitors; G9a H3K9 monomethylation, AlphaScreen, 2 h; Q96KQ7; note: % is set by controls: 0 for no effect and ±100 for the full control effect; nearly all actives have a fitted effect of over 75% in size
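Quantitative HTS format: methyltransferase activity on a biotin-tagged H3K9 peptide is measured by AlphaScreen, using a rabbit anti-monomethyl-H3K9 antibody with streptavidin donor and anti-IgG acceptor beads. Final levels are 20 nM enzyme, 500 nM peptide, 20 uM SAM; 2 h RT.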
L3MBTL1 inh = L3MBTL1 (human) inhibition; Q9Y468; AlphaScreen L3MBTL1–H3K9me1 peptide binding; Potency, µM (top dose mostly 57.1 µM), for the others: at the highest dose activity, negative = inhibition, hits mostly inhibitors; 230,000 tested, 0.66% active; AID 485360; note: % is set by controls: 0 for no effect and ±100 for the full control effect; nearly all actives have a fitted effect of over 60% in size
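Displacement of a biotinylated histone H3(1-15) peptide monomethylated at Lys9 (75 nM) from L3MBTL1 (50 nM) was measured by AlphaScreen after a 30 min room-temperature compound incubation; cefsulodin titration served as intraplate control.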
GLS inh = inhibitors of human glutaminase (GLS); AID 624170; O94925; Potency, µM (highest dose often 45.5 µM), without a hit: at the highest dose activity change, negative = inhibition, actives largely listed as inhibitors; 410,000 tested, 0.21% active; GLS enzymatic activity, qHTS titration; note: % is set by controls: 0 for no effect and ±100 for the full control effect
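Human kidney-isoform GLS in 45 mM KH2PO4 pH 8.2, 0.02% Tween-20, with compound, started with 1mM L-Glutamine (added stock). Glutamate oxidase/HRP/Amplex red coupled fluorescence read at start and after 30 min at RT.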
Active calls of the source: *; [ ] = another dose, or the depositor's remark. Hits are enriched below; roughly 10% of the tested compounds scored in any of these assays. Calls come from the whole dose curve; as a rule, active = well fitted curve in the direction sought with a large enough effect; inconclusive = small, poorly fitted or top-dose-only effect, or another doubt; inactive = no such curve, though single readings can be large; an effect the other way counts as inactive or inconclusive. Potency is the fitted concentration of half-maximal effect.

Results for FC(F)(F)c1ccc(Cl)c(-n2c(-c3cc(C4CC4)[nH]n3)n[nH]c2=S)c1 ?
JMJD2A Tudor: inconclusive; BAZ2B block: -20%; HP1b binding inh: 13%; G9a inh: 8.9µM*; L3MBTL1 inh: -2%; GLS inh: 14%

How did O=C(CCC(=O)CCN1CCCCC1)CCN1CCCCC1 do in these assays?
JMJD2A Tudor: -12%; BAZ2B block: -3%; HP1b binding inh: inconclusive; G9a inh: 13µM*; GLS inh: 11%

What do the screens show for `Cc1[nH]n(-c2ccc(Br)cc2)c(=O)c1/C=N/NC(=O)c1ccccc1`?
JMJD2A Tudor: 79µM*; BAZ2B block: 32µM*; HP1b binding inh: 38%; G9a inh: inconclusive; L3MBTL1 inh: -1%; GLS inh: 34%

How did CC(=O)c1c(C)oc2ccc(N(C(=O)Oc3ccccc3)S(=O)(=O)c3ccc(C(C)(C)C)cc3)cc12 do in these assays?
JMJD2A Tudor: -13%; BAZ2B block: -20%; HP1b binding inh: 23%; G9a inh: -40%[59 µM]; GLS inh: 1%

What do the screens show for `Nc1nsc2ccccc12`?
JMJD2A Tudor: -1%; BAZ2B block: 11%; HP1b binding inh: 7%; G9a inh: 40µM*; L3MBTL1 inh: -3%; GLS inh: -19%

How did N#Cc1ccc(-c2ccco2)nc1SCc1ccccc1 do in these assays?
JMJD2A Tudor: 84%; BAZ2B block: 18%; HP1b binding inh: 42%; G9a inh: 28µM*; L3MBTL1 inh: 41%; GLS inh: 4%

How did N#Cc1c(C(F)(F)F)cc(-c2cccs2)nc1SCC(=O)Nc1ccc(F)cc1 do in these assays?
JMJD2A Tudor: 0%; BAZ2B block: 2%; HP1b binding inh: 46%; G9a inh: -3%[59 µM]; GLS inh: -2%

How did Cc1cccc(N2C(=O)CC(N3CCN(c4ccccc4)CC3)C2=O)c1 (stereo not given) do in these assays?
JMJD2A Tudor: -17%; BAZ2B block: -1%; HP1b binding inh: 38%; G9a inh: -60%; GLS inh: -23%

Results for C=Cc1ccc(CSc2nc(-c3ccccc3C)nc3c2Cc2c(CO)cnc(C)c2O3)cc1 ?
JMJD2A Tudor: -1%; BAZ2B block: -17%; HP1b binding inh: 27%; G9a inh: -33%[59 µM]; GLS inh: 0%

Results for CCOc1ccc(C(=O)NCC(C)C)cc1 ?
JMJD2A Tudor: 6%[57.1 µM]; BAZ2B block: 8%; HP1b binding inh: 17%; G9a inh: 0.89µM*; GLS inh: 2%

How did O=C(NCc1ccco1)c1cccnc1-c1nc2ccccc2s1 do in these assays?
JMJD2A Tudor: 79µM*; BAZ2B block: -34%; HP1b binding inh: inconclusive; G9a inh: inconclusive; L3MBTL1 inh: -7%; GLS inh: -2%

What do the screens show for `Cc1ccc(S(=O)(=O)N2CCC(n3nnc4cc(C)ccc43)CC2)cc1`?
JMJD2A Tudor: -14%; BAZ2B block: -6%; HP1b binding inh: 22%; G9a inh: 7%[59 µM]; L3MBTL1 inh: -10%; GLS inh: -1%

How did C=CCOc1ccccc1CN1CCCCCC1 do in these assays?
JMJD2A Tudor: 1.4µM*; BAZ2B block: inconclusive; HP1b binding inh: inconclusive; L3MBTL1 inh: 1%; GLS inh: -2%

What do the screens show for `COC(=O)C1=C(N)Oc2cc(N(C)C)ccc2C1c1ccccc1OC` (stereo not given)?
JMJD2A Tudor: 50µM*; BAZ2B block: 40µM*; HP1b binding inh: inconclusive; G9a inh: 32µM*; L3MBTL1 inh: inconclusive; GLS inh: 11%

How did CCOC(=O)c1cc(NC(=O)c2ccc(Cl)cc2)c(=O)n2c1oc1ccccc12 do in these assays?
JMJD2A Tudor: -9%; BAZ2B block: -11%; HP1b binding inh: 24%; G9a inh: 5%[59 µM]; GLS inh: 16%

Results for O=C(CN1CCCCCC1)Nc1ccc(F)c(F)c1 ?
JMJD2A Tudor: 8.9µM*; BAZ2B block: 50µM*; HP1b binding inh: inconclusive; G9a inh: 32µM*; L3MBTL1 inh: -6%; GLS inh: 24%

What do the screens show for `CCN(CC)c1ccc(NC(=O)c2cccnc2)c(C)c1`?
JMJD2A Tudor: 0%[57.1 µM]; BAZ2B block: -4%[57.1 µM]; HP1b binding inh: 12%; G9a inh: 32µM*; L3MBTL1 inh: -10%; GLS inh: 67%

What do the screens show for `CC(=NNC(=S)N1CCN(C2CCCCCC2)CC1)c1ccccn1`?
JMJD2A Tudor: 18µM*; HP1b binding inh: inconclusive; GLS inh: 4%

How did O=C(O)CCc1ccc(-c2ccc(Cl)cc2)n1-c1cccc(C(F)(F)F)c1 do in these assays?
JMJD2A Tudor: inconclusive; BAZ2B block: 35µM*; HP1b binding inh: -22%; G9a inh: 16µM*; GLS inh: 18%

Results for COc1ccc(C(=O)NCC(c2ccc3c(c2)OCO3)N2CCN(c3ccccc3F)CC2)cc1 (stereo not given) ?
JMJD2A Tudor: -34%; BAZ2B block: -25%; HP1b binding inh: 20%[57 µM]; G9a inh: -27%[59 µM]; GLS inh: -2%

How did COc1ccc(NC(=O)c2ccccn2)cc1OC do in these assays?
JMJD2A Tudor: -16%; BAZ2B block: -28%; HP1b binding inh: 32%; G9a inh: inconclusive; L3MBTL1 inh: 6%; GLS inh: -5%

How did COc1ccc(N2CCN(c3ccc(-c4nc(-c5ccccc5C)no4)cc3[N+](=O)[O-])CC2)cc1 do in these assays?
JMJD2A Tudor: -6%; BAZ2B block: -1%; HP1b binding inh: 34%; G9a inh: -23%[59 µM]; GLS inh: -1%

What do the screens show for `COc1cccc(/C=N/N2CCN(C)CC2)c1`?
JMJD2A Tudor: -26%; BAZ2B block: -5%; HP1b binding inh: 3%; G9a inh: -8%[59 µM]; L3MBTL1 inh: 12%; GLS inh: 8%

What do the screens show for `Cc1cc(=O)[nH]c(N/N=C/c2cc(C)n(-c3ccccc3)c2C)n1`?
JMJD2A Tudor: inconclusive; BAZ2B block: -27%; HP1b binding inh: 17%; G9a inh: inconclusive; L3MBTL1 inh: inconclusive; GLS inh: inconclusive

What do the screens show for `CCCC(C)c1nnc(NC(=O)C2CC(=O)N(CCc3ccc(F)cc3)C2)s1` (stereo not given)?
JMJD2A Tudor: inconclusive; BAZ2B block: -18%; HP1b binding inh: inconclusive; G9a inh: 7.9µM*; GLS inh: inconclusive

How did CCCNC(=S)N1CCN(Cc2ccc3c(c2)OCO3)CC1 do in these assays?
JMJD2A Tudor: 28µM*; BAZ2B block: inconclusive; HP1b binding inh: inconclusive; G9a inh: 20µM*; L3MBTL1 inh: 8%; GLS inh: -9%

Results for c1ccc(-c2cnc(SCCN3CCOCC3)n2CC2CCCO2)cc1 (stereo not given) ?
JMJD2A Tudor: 3.5µM*; BAZ2B block: 20µM*; HP1b binding inh: inconclusive; G9a inh: 2.5µM*; L3MBTL1 inh: -7%; GLS inh: -1%

How did Cc1ccc(C(=O)c2c3ccc(N)cc3nn2CCC(N)=O)cc1 do in these assays?
JMJD2A Tudor: inconclusive; BAZ2B block: inconclusive; HP1b binding inh: 13%; G9a inh: 45µM*; L3MBTL1 inh: -9%; GLS inh: 7%

How did Cn1c(=S)[nH]c2ccccc21 do in these assays?
JMJD2A Tudor: 50µM*; BAZ2B block: -35%; HP1b binding inh: -11%; G9a inh: 8.9µM*; GLS inh: 17%

Compound activity (PubChem)
